Compound activity deposited in PubChem by The Scripps Research Institute Molecular Screening Center.
Compounds with a hit are over-represented: about 4.1% of the library has one in this group of screens.
DAX1 inh-1: inhibits human nuclear receptor DAX1; P51843; HEK293 Gal4-DAX1 luciferase reporter, luminescence; inhibition, % at 6.75 µM; 0.99% of 340,000 active;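 active = inhibition above the mean over all tested compounds plus 3 SD, cut at about 4.2% in these data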;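 also: 0% = DAX1-transfected cells with DMSO and 100% = empty-vector control cells with DMSO; inhibition shows as a rise in luminescence from relieved DAX1 repression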
Target sequence (P51843 207-470 limits assumed): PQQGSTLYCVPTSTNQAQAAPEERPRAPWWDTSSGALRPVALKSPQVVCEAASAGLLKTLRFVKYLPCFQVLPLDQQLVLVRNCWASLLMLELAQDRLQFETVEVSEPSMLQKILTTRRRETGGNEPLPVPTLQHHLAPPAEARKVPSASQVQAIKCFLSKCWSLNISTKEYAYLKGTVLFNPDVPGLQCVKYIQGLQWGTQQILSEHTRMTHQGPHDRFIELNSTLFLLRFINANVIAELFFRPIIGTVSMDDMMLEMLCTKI
DAX1 inh-2: inhibitors of DAX1 repression of SF-1 activated StAR promoter; HEK293T StAR-luciferase reporter, SF-1/DAX-1 repression relief; AID 652010; 1.1% of 370,000 active; inhibition, % at 6.8 µM;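 active = inhibition above the mean over all tested compounds plus 3 SD, cut at about 3.6% in these data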;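 also: 0% = DAX-1 cells with DMSO and 100% = cells lacking DAX-1 with DMSO; higher inhibition means more luminescence from relief of DAX-1 repression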
hgDAF-12 ag: activates the H. glycines DAF-12 receptor ligand-binding domain. activation, % at 6.8 µM. HEK293 GAL4-hgDAF12 UAS-luciferase reporter, agonist luminescence; normalized to butyrate control. AID 687014. 1.8% of 370,000 active;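 active = activation above a cutoff set at the mean of all screened compounds plus 3 SD, cut at about 10% in these data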;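 also: 0% = DMSO wells and 100% = sodium butyrate wells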
hcDAF12 agonist: activators of H. contortus DAF-12 nuclear receptor. HEK293 hcDAF-12 lit1-tk-luc reporter, luminescence; 0% DMSO, 100% Δ7-dafachronic acid. activation, % at 6.8 µM. 1.4% of 370,000 active;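 active = activation above the mean of all tested compounds plus 3 SD, cut at about 5.5% in these data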;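 also: 100% = response to 3 µM Δ7-dafachronic acid high control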
ssDAF12 agonist: activators of S. stercoralis DAF-12 nuclear receptor; 1% of 370,000 active; activation, % at 6.8 µM; HEK293 ssDAF-12/GRIP1 lit1-tk-luc reporter, luminescence; % of 3 µM dafachronic acid response;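 active = activation above the mean over all tested compounds plus 3 SD, cut at about 0.9% in these data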;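 also: 0% = DMSO-only wells and 100% = 3 µM delta7-dafachronic acid wells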
hgDAF12 ag: hgDAF-12 agonism, confirmation assay; shares compounds with hgDAF-12 ag; HEK293 GAL4-hgDAF12 luciferase reporter, agonist mode; percent of butyrate response; activation, % at 6.8 µM; 80% of 3,300 active;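 active = mean activation over triplicate wells above the hit cutoff derived from the earlier primary screen, cut at about 11% in these data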;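 also: 0% = DMSO low control and 100% = 2 mM sodium butyrate high control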
LXR ag 2: activates human LXR-beta, counter-screen for DAF-12 agonists | shares compounds with hgDAF-12 ag | 3,300 tested, under 10 active | HEK293 Gal4-LXR luciferase reporter, 24 h | AID 743051 | activation, % at 6.8 µM;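 active = mean activation of the triplicate above a set limit carried over from the primary screen, none filed active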
Target sequence (P55055 whole entry, looked up, the tested form may be a part): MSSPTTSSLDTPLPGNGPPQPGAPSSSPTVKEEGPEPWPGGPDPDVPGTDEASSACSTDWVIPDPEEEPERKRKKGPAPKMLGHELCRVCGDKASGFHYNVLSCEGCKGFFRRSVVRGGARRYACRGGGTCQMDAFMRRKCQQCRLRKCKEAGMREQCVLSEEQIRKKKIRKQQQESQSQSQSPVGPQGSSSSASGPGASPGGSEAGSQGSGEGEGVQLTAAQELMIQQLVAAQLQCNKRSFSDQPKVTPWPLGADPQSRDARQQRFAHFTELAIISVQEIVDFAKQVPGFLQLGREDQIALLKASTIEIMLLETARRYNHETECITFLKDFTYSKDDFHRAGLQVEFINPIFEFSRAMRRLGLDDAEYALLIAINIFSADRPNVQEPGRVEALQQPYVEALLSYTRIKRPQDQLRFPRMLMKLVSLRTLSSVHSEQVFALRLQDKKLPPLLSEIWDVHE
* marks the source's active call; other numbers are inactive results.

How did CCCC1CCC(c2ccc(OCC)cc2)=CC1=O (stereo not drawn) do in these assays?
DAX1 inh-1: 3; DAX1 inh-2: 2; hgDAF-12 ag: 14*; hcDAF12 agonist: 1; ssDAF12 agonist: 0; hgDAF12 ag: 16*; LXR ag 2: 1

What do the screens show for `Cc1ccc(N=Nc2c(N)nn(-c3ccccc3)c2N)cc1`?
DAX1 inh-1: 0; DAX1 inh-2: 1; hgDAF-12 ag: 20*; hcDAF12 agonist: 2; ssDAF12 agonist: 0.9*; hgDAF12 ag: 25*; LXR ag 2: 1

What do the screens show for `Fc1ccc(-c2nc3ccccc3[nH]2)cc1`?
DAX1 inh-1: 1; DAX1 inh-2: 3; hgDAF-12 ag: 18*; hcDAF12 agonist: 3; ssDAF12 agonist: -1; hgDAF12 ag: 12*; LXR ag 2: 1

How did COc1ccc2nc(N3C(=O)/C(=C/c4ccccc4)NC3=S)sc2c1 do in these assays?
DAX1 inh-1: -1; DAX1 inh-2: 0; hgDAF-12 ag: 0; hcDAF12 agonist: 4; ssDAF12 agonist: -2

Results for Nn1c(SCC(=O)NC2CCCCC2)nnc1-c1cc(-c2ccc(Cl)cc2)n[nH]1 ?
DAX1 inh-2: -1; hgDAF-12 ag: 4; hcDAF12 agonist: -1; ssDAF12 agonist: 0

How did CCOC(=O)[C@]12CCCCC/C=C\1N(Cc1ccc(OC)cc1)C(=O)[C@H]2CC(=O)N1CCN(C(=O)C2CC2)CC1 do in these assays?
DAX1 inh-2: 0; hgDAF-12 ag: -1; hcDAF12 agonist: -3; ssDAF12 agonist: -1

Results for O=C1c2ccccc2NC(c2ccc(Br)o2)N1O (stereo not drawn) ?
DAX1 inh-1: 1; DAX1 inh-2: 2; hgDAF-12 ag: 3; hcDAF12 agonist: 2; ssDAF12 agonist: 0

How did CN(C)c1ccc(C(=O)OCC(=O)c2ccc[nH]2)cc1 do in these assays?
DAX1 inh-1: 1; DAX1 inh-2: 0; hgDAF-12 ag: 15*; hcDAF12 agonist: 4; ssDAF12 agonist: 0; hgDAF12 ag: 15*; LXR ag 2: 0

Results for COc1ccc(N2CCN(CCCNC(=O)CCOC(C)(C)C)CC2)cc1 ?
DAX1 inh-2: -1; hgDAF-12 ag: -1; hcDAF12 agonist: -1; ssDAF12 agonist: -2

How did O=C(Nc1nc(-c2ccccc2)cs1)NC1CCCCC1 do in these assays?
DAX1 inh-1: 0; DAX1 inh-2: 1; hgDAF-12 ag: 4; hcDAF12 agonist: -1; ssDAF12 agonist: -2

How did Cc1nc2sc(-c3ccccc3)nn2c(=O)c1Br do in these assays?
DAX1 inh-1: 0; DAX1 inh-2: 3; hgDAF-12 ag: 16*; hcDAF12 agonist: 4; ssDAF12 agonist: -1; hgDAF12 ag: 17*; LXR ag 2: 1

How did CC(C=NNc1ccc([N+](=O)[O-])cn1)=Cc1ccccc1 do in these assays?
DAX1 inh-1: 7.5*; DAX1 inh-2: 3.7*; hgDAF-12 ag: 17*; hcDAF12 agonist: 3; ssDAF12 agonist: 0; hgDAF12 ag: 17*; LXR ag 2: 1

What do the screens show for `COc1ccccc1N1Cc2ccc(OC)c(OC)c2C1=O`?
DAX1 inh-1: 1; DAX1 inh-2: 1; hgDAF-12 ag: -1; hcDAF12 agonist: -2; ssDAF12 agonist: -1

What do the screens show for `Cc1occc1C(=O)N/N=C/C(Br)=C/c1ccccc1`?
DAX1 inh-1: 0; DAX1 inh-2: 3; hgDAF-12 ag: 17*; hcDAF12 agonist: 5; ssDAF12 agonist: 0; hgDAF12 ag: 14*; LXR ag 2: 1

How did CN1C2=N[C@H](c3ccccc3)CC(=O)N2/C(=C\c2ccccc2)C1Cc1ccccc1 (stereo partly drawn) do in these assays?
DAX1 inh-2: -2; hgDAF-12 ag: 1; hcDAF12 agonist: -2; ssDAF12 agonist: -2

How did Nc1nc2ccc(-c3nc4ccccc4o3)cc2s1 do in these assays?
DAX1 inh-1: 2; DAX1 inh-2: 3; hgDAF-12 ag: 14*; hcDAF12 agonist: 3; ssDAF12 agonist: 1; hgDAF12 ag: 13*; LXR ag 2: 1

What do the screens show for `O=c1c2ccccc2nc(-c2ccco2)n1Cc1ccccc1`?
DAX1 inh-1: 2; DAX1 inh-2: 1; hgDAF-12 ag: 14*; hcDAF12 agonist: 3; ssDAF12 agonist: -1; hgDAF12 ag: 12*; LXR ag 2: 0

Results for Cc1cc(NC(=O)c2cccc(Cl)c2)n[nH]1 ?
DAX1 inh-1: 1; DAX1 inh-2: 2; hgDAF-12 ag: 8; hcDAF12 agonist: 1; ssDAF12 agonist: -1

What do the screens show for `CS/C(N)=N/N=C/c1c(O)ccc2ccccc12`?
DAX1 inh-1: 0; DAX1 inh-2: 2; hgDAF-12 ag: 19*; hcDAF12 agonist: 5; ssDAF12 agonist: 1.0*; hgDAF12 ag: 13*; LXR ag 2: 0

Results for C/C(=N\NC(=O)c1nn(C)c(C)c1Br)c1cccc(NC(=O)c2ccc(F)cc2)c1 ?
DAX1 inh-1: 3; DAX1 inh-2: 4.1*; hgDAF-12 ag: 17*; hcDAF12 agonist: 5; ssDAF12 agonist: 0; hgDAF12 ag: 5; LXR ag 2: 0

Results for COc1ccc2c(c1)CNC2CS(=O)(=O)NCC(C)C (stereo not drawn) ?
DAX1 inh-2: 0; hgDAF-12 ag: -1; hcDAF12 agonist: -2; ssDAF12 agonist: -1

Results for CCOC(=O)c1sc(NC(=O)c2cccs2)cc1C ?
DAX1 inh-1: 0; DAX1 inh-2: 0; hgDAF-12 ag: 15*; hcDAF12 agonist: 0; ssDAF12 agonist: -1; hgDAF12 ag: 14*; LXR ag 2: 1

Results for Cc1ccc2oc(C(=O)Nc3nnc(C)s3)c(C)c2c1 ?
DAX1 inh-1: 1; DAX1 inh-2: 1; hgDAF-12 ag: 5; hcDAF12 agonist: 3; ssDAF12 agonist: -1

Results for O=C(COC(=O)COc1ccccc1)NC1CCCC1 ?
DAX1 inh-1: 0; DAX1 inh-2: 0; hgDAF-12 ag: 3; hcDAF12 agonist: 0; ssDAF12 agonist: -1

Results for O=C(C=Cc1ccccc1)c1cccs1 ?
DAX1 inh-1: 0; DAX1 inh-2: -2; hgDAF-12 ag: -1; hcDAF12 agonist: -2; ssDAF12 agonist: -1

What do the screens show for `O=C(N/N=C/C1CC=CCC1)c1ccc(Cl)cc1O` (stereo not drawn)?
DAX1 inh-1: -1; DAX1 inh-2: 1; hgDAF-12 ag: 16*; hcDAF12 agonist: 4; ssDAF12 agonist: 1.1*; hgDAF12 ag: 0; LXR ag 2: 0

Results for c1ccc(-c2nc3ccccc3s2)nc1 ?
DAX1 inh-1: 4.3*; DAX1 inh-2: 3; hgDAF-12 ag: 13*; hcDAF12 agonist: 3; ssDAF12 agonist: 1; hgDAF12 ag: 18*; LXR ag 2: 1

How did O=C(c1ccccc1)c1ccc(N2CCOCC2)c(F)c1 do in these assays?
DAX1 inh-1: 1; DAX1 inh-2: 2; hgDAF-12 ag: 16*; hcDAF12 agonist: 1; ssDAF12 agonist: -2; hgDAF12 ag: 14*; LXR ag 2: 1
